The values below come from PubChem BioAssay.

This experiment deals with Lefty1. In words: Lefty1 binders on small-molecule microarrays, primary screen, biochemical, small-molecule microarray, 635/667 nm fluorescence (AID 1139). Particulars: small-molecule microarray binding, fluorescence 635/667; higher = more signal.
The compound `COC(=O)[C@@H]1N=C(c2ccc(OCCCO)cc2)O[C@@H]1C` yielded a composite z-score of 0.516.

With `C=C[C@H]1C(C(=O)OCC)=CC[C@@H](c2ccccc2)N1S(=O)(=O)c1ccc(C)cc1`, the composite z-score was found to be 0.325.

With `CC(c1ccccc1)C(O)C1C=CC2C(=O)N(C)C(=O)C2N1Nc1ccccc1` (stereo not given), the composite z-score is -0.17.

`NC(=O)NCC#Cc1ccc2c(c1)[C@]1(C(=O)N2)[C@H](c2ccccc2OCCO)N2[C@H](c3ccccc3)[C@H](c3ccccc3)OC(=O)[C@H]2[C@@H]1C(=O)NC[C@H](O)c1ccccc1` showed a composite z-score of -0.0823.

`CCCCC[C@H]1OC[C@@]23C=C(Br)[C@@H](CC12)[C@@]1(CO1)C3=O` (stereo not given in full): the composite z-score is 0.505.

Regarding `CCC#CCN(Cc1ccccc1Br)[C@H](/C=C/C1CC1)[C@@H](O)Cc1ccccc1`, the composite z-score is -0.355.

As to `COC(=O)C(CC#Cc1ccc2c(c1)[C@]1(C(=O)N2)[C@H](c2ccc(O)cc2)N2[C@H](c3ccccc3)[C@H](c3ccccc3)OC(=O)[C@H]2[C@@H]1C(=O)NC[C@H](O)c1ccccc1)C(=O)OC`, the composite z-score was 0.685.

As to `CCCCC(O)C1C=CC2C(=O)N(C)C(=O)C2N1N(c1ccccc1)c1ccccc1` (stereo not given), the composite z-score was 0.194.

In turn, `O=C1[C@H]2C=C(I)[C@H](C[C@@H]2OCCOCCO)[C@@]12CO2` displayed a composite z-score of 0.858.

Consider `C=CC[C@]1(C(=O)N2CCCCC2)N=C(c2ccc(OCCCO)cc2)O[C@H]1c1ccccc1CN=[N+]=[N-]`, for which the composite z-score was found to be 0.228.

Regarding `COC(=O)[C@@]1(Cc2ccc(OC)cc2)[C@H]2c3cc(C(=O)N4CCCC4)n(CCO)c3C[C@H]2CN1C(=O)c1ccccc1`, the composite z-score is -0.539.

For `C=CC[C@]1(C(=O)N2CCOCC2)COC(c2ccc(OCCCO)cc2)=N1`, the composite z-score was determined as 0.768.

`CN(C)C(=O)[C@]1(CCC(=O)OC(C)(C)C)N=C(c2ccc(OCCCO)cc2)O[C@@H]1c1ccccc1CN=[N+]=[N-]` showed a composite z-score of 0.0183.

Take `CO[C@H]1O[C@H](CO)[C@@H](OC(=O)Nc2ccc3c(c2)OCO3)[C@H](OC(=O)Nc2ccc3c(c2)OCO3)[C@@H]1OC(=O)Nc1ccc2c(c1)OCO2`: the composite z-score is 0.484.

The compound `C=C[C@@H](OC)[C@H](OC(=O)Nc1ccc(OC)cc1)c1ccc(O)c(F)c1` showed a composite z-score of 1.35.

`COC(=O)c1c(CC[C@@H](CO)NC(=O)N[C@@H](C)Cn2cc(-c3ccccn3)nn2)oc(C(C)=O)c1C(=O)OC` showed a composite z-score of 0.936.

`CCCC[C@@H](O)C1=C(COC)C[C@H]2C(=O)N(Cc3ccccc3)C(=O)[C@H]2[C@H]1CO` registered a composite z-score of 0.697.

In turn, `CCCN1C(=O)[C@]2(Cc3ccccc31)N=C(c1ccc(OCCCO)cc1)O[C@@H]2c1ccccc1` gave a composite z-score of 0.56.

Compound `CCOC(=O)C[C@H]1[C@H](OC(=O)c2ccc(C(=O)c3ccccc3)cc2)[C@@H](NC(=O)C2CCCCC2)c2cc(OCCCO)ccc2N1C(=O)c1ccc2ccccc2n1` yielded a composite z-score of 1.41.

Compound `COc1cccc(C)c1NC(=O)O[C@H]1[C@H](OC(=O)Nc2ccc3c(c2)OCO3)[C@@H](OC(=O)Nc2ccc3c(c2)OCO3)[C@@H](OC)O[C@@H]1CO` registered a composite z-score of 1.28.

In turn, `CC(C)(C)OC(=O)COc1cccc(C(=O)CCN2CCOCC2)c1` gave a composite z-score of -0.57.

Turning to `CC(C)NC(=O)[C@@]1(C)c2ccccc2C(=O)N(Cc2ccc(OC(F)(F)F)cc2)[C@H]1c1ccc(CO)cc1`, the composite z-score is -1.44.

Compound `COc1cc2c(cc1O)C(c1cccs1)N(Cc1cc3c(cc1Br)OCO3)CC2` (stereo not given) had a composite z-score of 0.556.

For `CCCCNC(=O)c1ccc(C#CC(C)(C)C)c(OC(C)=O)c1`, the composite z-score is 0.777.

`CCCC1(C(=O)OC)C=C2C(=C(C)C(=O)C2C)CN1` (stereo not given): the composite z-score was -0.451.

Regarding `O=C(C1N=C(c2ccc(OCCCO)cc2)N(c2ccccc2)O1)N1CCCCC1` (stereo not given), the composite z-score turned out to be 0.168.

As for `CCCCN1CC=CC23O[C@@H]4/C=C\CCC(C)OC(=O)C4[C@H]2C(=O)N(CCCO)[C@@H]3C1=O` (stereo not given in full), the composite z-score was -0.46.

Compound `Cc1ccc(S[C@]2(C(=O)NCC(F)(F)F)CC(=O)N(Cc3cc(C(F)(F)F)cc(C(F)(F)F)c3)[C@@H]2c2ccc(CO)cc2)cc1` had a composite z-score of -0.126.

On to `COC(=O)[C@@]1(Cc2ccc(F)cc2)[C@H]2c3cc(C(=O)N(C)C)n(CCc4ccc(OC)c(Br)c4)c3C[C@H]2CN1C(=O)c1ccccc1`, for which the composite z-score is -0.337.

As to `O=C(NCCN1CCOCC1)[C@@H]1c2ccccc2C(=O)N(Cc2ccccc2Cl)[C@H]1c1ccc(CO)cc1`, the composite z-score is -1.19.

Take `CCCCCN1CC=CC23O[C@@H]4/C=C\CCCOC(=O)C4[C@H]2C(=O)N(C(C)CO)[C@@H]3C1=O` (stereo not given in full): the composite z-score was -0.476.

In turn, `COc1ccc(CCNC(=O)[C@@H]2c3ccccc3C(=O)N(C3CCCCC3)[C@H]2c2ccc(CO)cc2)cc1` had a composite z-score of -0.359.

In turn, `C=CCNC(=O)[C@H]1[C@@H]2C(=O)O[C@@H](c3ccccc3)[C@@H](c3ccccc3)N2[C@@H](c2ccccc2OCCO)[C@]12C(=O)N(C(=O)OCCOC)c1ccc(C#CC3(O)CCCCCC3)cc12` showed a composite z-score of 0.876.

Compound `C#Cc1cc2ccccc2oc1=O` came in with a composite z-score of -1.58.

Take `CCCC=C(CCC)[C@@H](NS(=O)(=O)CC12CCC(CC1=O)C2(C)C)c1ccc(C(=O)OC)cc1` (stereo not given in full): the composite z-score is 0.134.
